In PubChem BioAssay AID1159580 (chemical genetic matrix, 2015):
In all, about 5,500 compounds went through this assay and about 2,000 (36%) were called active. Not shown: some 18% with an inconclusive outcome. Cut-off read from the data, not from the text of the source: active = normalized growth mostly below about 0.91 (no sharp cut-off); inconclusive = no clear call, values can overlap the other calls; inactive = mostly above about 0.92. The list shows a part of the results.

Test: chemical genetic growth profiling, strain panel (AID 1159580);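 note: tested at 20 µM; growth read once vehicle control cultures reached saturation at 30 °C; 1 = growth at the plate median or of vehicle wells; lower values mean less growth of the strain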
Settings: S. cerevisiae deletion strains, growth OD

Measured: normalized growth

CC(=O)N1CCN(c2ccc(OC[C@H]3CO[C@](Cn4ccnc4)(c4ccc(Cl)cc4Cl)O3)cc2)CC1
active: locus YAL013W, strain DEP1, stronger effect = lower value 0.0911 | locus YAL040C, strain CLN3, stronger effect = lower value 0.208 | locus YCL061C, strain MRC1 (second series), stronger effect = lower value 0.0612 | locus YDR363W, strain ESC2, stronger effect = lower value 0.103 | locus YER002W, strain NOP16, stronger effect = lower value 0.137 | locus YGR078C, strain PAC10, stronger effect = lower value 0.139 | locus YGR229C, strain SMI1, stronger effect = lower value 0.0746 | locus YJR075W, strain HOC1, stronger effect = lower value 0.0931 | locus YMR263W, strain SAP30, stronger effect = lower value 0.588 | locus YNL128W, strain TEP1, stronger effect = lower value 0.16 | locus YNL153C, strain GIM3, stronger effect = lower value 0.14 | locus YNL175C, strain NOP13, stronger effect = lower value 0.133 | locus YNL197C, strain WHI3, stronger effect = lower value 0.147 | locus YNL224C, strain SQS1, stronger effect = lower value 0.18 | locus YNL322C, strain KRE1, stronger effect = lower value 0.0931 | locus YOR083W, strain WHI5 (second series), stronger effect = lower value 0.175 | locus YPL055C, strain LGE1, stronger effect = lower value 0.104

CCC(C)n1ncn(-c2ccc(N3CCN(c4ccc(OC[C@H]5CO[C@](Cn6cncn6)(c6ccc(Cl)cc6Cl)O5)cc4)CC3)cc2)c1=O (stereo not given in full)
active: locus YHR030C, strain SLT2, stronger effect = lower value 0.104 | locus YHR079C, strain IRE1, stronger effect = lower value 0.19 | locus YJL095W, strain BCK1, stronger effect = lower value 0.112 | locus YJR066W, strain TOR1, stronger effect = lower value 0.0832 | locus YLR113W, strain HOG1, stronger effect = lower value 0.187 | locus YNL183C, strain NPR1, stronger effect = lower value 0.183 | locus YOR231W, strain MKK1, stronger effect = lower value 0.177 | locus YPL256C, strain CLN2, stronger effect = lower value 0.188
